According to PubChem BioAssay AID1259349 (Broad Institute, 2017):
Out of some 17,000 compounds screened, about 1,100 (6.5%) were called active. The entries come from a sample that favours actives as a whole. Values without a mark were called inactive.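 Rule for the calls: active = z-score of -3 or lower, meaning strong loss of probe binding signal; inactive = the rest.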

Molecular target: Insulin-degrading enzyme (Homo sapiens) (UniProt P14735)
Assay: displacers of FL-6b probe from IDE – biochemical, fluorescence anisotropy, probe displacement, primary screen (AID 1259349);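 note: His-tagged human IDE residues 42-1019 made in E. coli with 30 nM FL-6b probe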
Settings: purified IDE, FL-6b probe fluorescence polarization; at 20 µM; hits give low values

Sequence of Insulin-degrading enzyme (Homo sapiens) (P14735 42-1019 limits assumed): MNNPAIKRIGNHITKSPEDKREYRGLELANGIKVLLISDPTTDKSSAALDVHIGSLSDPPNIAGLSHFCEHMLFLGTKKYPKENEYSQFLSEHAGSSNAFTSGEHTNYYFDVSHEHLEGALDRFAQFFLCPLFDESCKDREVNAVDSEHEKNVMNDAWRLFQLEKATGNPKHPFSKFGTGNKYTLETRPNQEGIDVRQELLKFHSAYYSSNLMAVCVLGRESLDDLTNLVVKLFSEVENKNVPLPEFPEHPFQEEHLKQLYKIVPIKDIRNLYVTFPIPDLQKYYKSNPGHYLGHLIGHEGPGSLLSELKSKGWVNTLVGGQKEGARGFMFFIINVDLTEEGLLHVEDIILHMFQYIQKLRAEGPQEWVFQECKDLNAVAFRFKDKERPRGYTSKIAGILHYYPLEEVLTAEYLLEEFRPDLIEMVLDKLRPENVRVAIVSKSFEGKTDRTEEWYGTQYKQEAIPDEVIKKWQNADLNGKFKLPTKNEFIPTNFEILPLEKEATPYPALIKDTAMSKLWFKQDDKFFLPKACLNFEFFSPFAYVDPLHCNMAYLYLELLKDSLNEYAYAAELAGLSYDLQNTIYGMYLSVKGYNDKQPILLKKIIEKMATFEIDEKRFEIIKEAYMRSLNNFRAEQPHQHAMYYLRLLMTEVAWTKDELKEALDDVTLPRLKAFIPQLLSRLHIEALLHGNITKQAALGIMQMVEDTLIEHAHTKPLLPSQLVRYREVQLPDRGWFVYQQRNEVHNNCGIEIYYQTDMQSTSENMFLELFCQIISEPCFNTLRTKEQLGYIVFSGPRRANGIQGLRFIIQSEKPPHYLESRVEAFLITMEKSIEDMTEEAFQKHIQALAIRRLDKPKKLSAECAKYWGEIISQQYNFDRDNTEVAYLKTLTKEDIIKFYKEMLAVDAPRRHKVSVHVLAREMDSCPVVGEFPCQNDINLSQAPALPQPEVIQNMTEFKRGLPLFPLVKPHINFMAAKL

Row | SMILES | z-score
1 | O=C(Cc1ccccn1)N1CCCCN2[C@H](C1)[C@H](c1ccc(-c3ccccc3F)cc1)[C@@H]2CO | -1.94
2 | O=C(Cc1ccccc1)N1CCCCN2[C@H](CO)[C@H](c3ccc(C#Cc4ccccc4)cc3)[C@H]2C1 | -1.93
3 | COC(=O)[C@@H]1[C@@H](CO)[C@@H]2Cn3c(ccc(-c4cccc(C(=O)N(C)C)c4)c3=O)[C@H]1N2C(=O)NC(C)C | -0.64
4 | O=C(Cc1ccncc1)N1CCCCN2[C@@H](CO)[C@H](c3ccc(C#CC4(O)CCCC4)cc3)[C@@H]2C1 | 1.31
5 | O=C(Cc1ccccn1)N1CCCCN2[C@@H](CO)[C@@H](c3ccc(C#Cc4ccccc4)cc3)[C@@H]2C1 | -6.91 (active)
